Assay outcomes deposited in PubChem by The Scripps Research Institute Molecular Screening Center.
An excerpt weighted towards active compounds, which were near 0.9% of everything screened.
SRC3 TRFRET art – TR-FRET artefact, counter-screen to PPARgamma/SRC-3 agonist assay. PPARgamma/SRC-3 format; active compounds read high. TR-FRET ratio at 8 µM. 0.39% of 99,000 active; in the data active = TR-FRET ratio above about 2000
PPARg SRC-2 ag – agonists of SRC-2 recruitment by human PPARgamma; activation, % at 8 µM; PPARgamma LBD-SRC-2 recruitment, biochemical; 0.34% of 200,000 active
Target sequence (P37231 whole entry, looked up, the tested form may be a part): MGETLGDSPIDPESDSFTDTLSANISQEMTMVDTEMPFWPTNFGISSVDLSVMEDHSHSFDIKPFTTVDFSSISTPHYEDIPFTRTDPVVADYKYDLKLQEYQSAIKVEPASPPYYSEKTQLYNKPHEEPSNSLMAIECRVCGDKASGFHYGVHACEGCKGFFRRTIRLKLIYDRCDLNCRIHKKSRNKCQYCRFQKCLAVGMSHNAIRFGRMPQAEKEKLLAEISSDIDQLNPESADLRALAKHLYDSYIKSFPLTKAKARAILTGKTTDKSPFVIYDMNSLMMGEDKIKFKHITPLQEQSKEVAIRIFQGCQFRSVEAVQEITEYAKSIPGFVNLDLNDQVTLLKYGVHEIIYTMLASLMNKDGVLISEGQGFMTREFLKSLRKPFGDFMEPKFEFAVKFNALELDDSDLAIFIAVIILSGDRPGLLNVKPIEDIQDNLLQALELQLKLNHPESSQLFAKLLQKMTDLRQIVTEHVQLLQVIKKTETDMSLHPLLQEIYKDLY
SRC2 TRFRET art – TR-FRET artefact, counter-screen to PPARgamma/SRC-2 agonist assay; active compounds read high; TR-FRET ratio at 8 µM; 0.4% of 200,000 active; in the data active = TR-FRET ratio above about 2000
PPARg SRC1 recr – promotes SRC-1 coactivator recruitment by human PPARgamma | activation, % at 8 µM | 0.41% of 200,000 active | P37231 | AID 631 | PPARgamma-SRC-1 coactivator recruitment biochemical assay; in the data active = activation above about 19%
SRC1 TRFRET art – flags TR-FRET format artefacts in PPARgamma SRC-1 recruitment agonist screen. TR-FRET detection artefact counter-screen, emission ratio; active compounds read high. AID 1051. TR-FRET ratio at 8 µM. 0.34% of 99,000 active; in the data active = TR-FRET ratio above about 2300
PPARg SRC-3 ag – PPARgamma-driven SRC-3 recruitment agonism | 0.26% of 200,000 active | biochemical PPARgamma/SRC-3 coactivator recruitment assay | activation, % at 8 µM | P37231; in the data active = activation above about 23%
PPARg SRC2 ag – human PPARgamma SRC-2 recruitment agonism, confirmation | activation, % at 8 µM | shares compounds with PPARg SRC-3 ag | biochemical SRC-2 recruitment by PPARgamma | 52% of 790 active | AID 1297
PPARg SRC1 ag – human PPARgamma SRC-1 recruitment agonism, confirmation; activation, % at 8 µM; 43% of 790 active; AID 1300; shares compounds with PPARg SRC-3 ag; PPARgamma–SRC-1 coactivator recruitment biochemical assay; in the data active = activation above about 20%
PPARg SRC3 conf – confirmation of agonists of SRC-3 recruitment by human PPARgamma; shares compounds with PPARg SRC-3 ag; biochemical PPARgamma-SRC-3 coactivator recruitment, agonist mode; activation, % at 8 µM; 29% of 790 active; AID 1301; in the data active = activation above about 24%
Each line names hits and unclear results; the compound was inactive in the other large screens (follow-up assays come after a bar, where shown). Cut-off read from the data, not from the text of the source, unless noted: active = activation above about 22%; inactive = the rest.

Cn1c(=O)cc(SCC(=O)N2CCN(c3ccccc3)CC2)c2ccccc21	PPARg SRC-2 ag 47, SRC2 TRFRET art 2466, PPARg SRC1 recr 34, PPARg SRC-3 ag 40 (no result: SRC3 TRFRET art, SRC1 TRFRET art) | PPARg SRC2 ag 40 | PPARg SRC1 ag 28 | PPARg SRC3 conf 29
COc1ccc(/C(O)=C2\C(=O)C(=O)N(c3cc(C)on3)C2c2ccccc2OC)cc1 (stereo not drawn)	PPARg SRC-2 ag 31.9, SRC2 TRFRET art 2135, PPARg SRC1 recr 19.2 (no result: SRC3 TRFRET art, SRC1 TRFRET art) | PPARg SRC2 ag 30.7 | PPARg SRC1 ag 25.1 | PPARg SRC3 conf inactive
CCC(C)n1c(SCC(=O)Nc2cc(C)on2)nc2ccccc2c1=O (stereo not drawn)	none (no result: SRC3 TRFRET art, SRC1 TRFRET art)
CCN(CC)CCN1C(=O)C(O)=C(C(=O)c2cc3ccccc3o2)C1c1cccnc1 (stereo not drawn)	PPARg SRC-2 ag 40, SRC2 TRFRET art 2274, PPARg SRC1 recr 33, PPARg SRC-3 ag 52 (no result: SRC3 TRFRET art, SRC1 TRFRET art) | PPARg SRC2 ag inactive | PPARg SRC1 ag inactive | PPARg SRC3 conf inactive
COc1ccc(NC(=O)CSc2c3c(nc4ccccc24)CCCC3)c(OC)c1	PPARg SRC-2 ag 27, SRC2 TRFRET art 1985, PPARg SRC1 recr 26 | PPARg SRC2 ag 26 | PPARg SRC1 ag inactive | PPARg SRC3 conf inactive
O=C(NCc1ccco1)c1c2c(nc3ccccc13)CCC2	none
CC(C)(C)c1ccc(CN2C(=O)CSC2=O)cc1	none
COCCCNC(=O)CSc1c2c(nc3ccc(Cl)cc13)CCCC2	SRC3 TRFRET art 2277, PPARg SRC-2 ag 28, PPARg SRC1 recr 31, SRC1 TRFRET art 2727 | PPARg SRC2 ag inactive | PPARg SRC1 ag inactive | PPARg SRC3 conf inactive
Cc1ccc(/C=[N+](\[O-])c2ccc(N(C)C)cc2)c2nsnc12	PPARg SRC1 recr 27 | PPARg SRC2 ag inactive | PPARg SRC1 ag inactive | PPARg SRC3 conf inactive
CCOc1cccc(CNCCSc2nnnn2C)c1	none
COc1ccc(C2C(C(=O)c3cccs3)=C(O)C(=O)N2c2nncs2)cc1 (stereo not drawn)	PPARg SRC1 recr 27, PPARg SRC-3 ag 26 (no result: SRC3 TRFRET art, SRC1 TRFRET art) | PPARg SRC2 ag 24 | PPARg SRC1 ag inactive | PPARg SRC3 conf inactive
CC(=O)Nc1ccc(C(=O)Nc2ccc(S(=O)(=O)N3CCCC3)cc2)cc1	none
CN1CCN(C(=O)CSc2cc(=O)n(C)c3ccccc23)CC1	SRC3 TRFRET art 2760, PPARg SRC-2 ag 38, SRC2 TRFRET art 2614, PPARg SRC1 recr 34, SRC1 TRFRET art 2594 | PPARg SRC2 ag 29 | PPARg SRC1 ag inactive | PPARg SRC3 conf inactive
CN1/C(=C/c2cc[n+](C)c3ccccc23)C=Cc2ccccc21	SRC3 TRFRET art 2217, PPARg SRC-2 ag 42, SRC2 TRFRET art 1994, PPARg SRC1 recr 33, SRC1 TRFRET art 2343, PPARg SRC-3 ag 26 | PPARg SRC2 ag inactive | PPARg SRC1 ag inactive | PPARg SRC3 conf inactive
CCOC(=O)C1CCN(C(=O)CSc2c3c(nc4ccccc24)CCC3)CC1	PPARg SRC-2 ag 23 | PPARg SRC2 ag 24 | PPARg SRC1 ag inactive | PPARg SRC3 conf inactive
COc1ccccc1C1C(C(=O)c2cc3ccccc3o2)=C(O)C(=O)N1CCN(C)C (stereo not drawn)	SRC2 TRFRET art 1988, PPARg SRC1 recr 20 (no result: SRC3 TRFRET art, SRC1 TRFRET art) | PPARg SRC2 ag inactive | PPARg SRC1 ag inactive | PPARg SRC3 conf inactive
O=C(Nc1nc(-c2ccc(S(=O)(=O)N3CCCCCC3)cc2)cs1)c1ccccc1	SRC2 TRFRET art 2426, PPARg SRC1 recr 21 (no result: SRC3 TRFRET art, SRC1 TRFRET art) | PPARg SRC2 ag 52 | PPARg SRC1 ag 39 | PPARg SRC3 conf 33
Cc1c(NC2(C#N)CCCCC2)c(=O)n(-c2ccccc2)n1C	none
O=C(CCCCCn1c(=S)[nH]c2ccc(N3CCOCC3)cc2c1=O)NCCc1ccccc1	none
COc1cc(/C=C/C(=O)Nc2nc3ccc(S(=O)(=O)NC(C)C)cc3s2)cc(OC)c1OC	PPARg SRC-2 ag 23 | PPARg SRC2 ag inactive | PPARg SRC1 ag inactive | PPARg SRC3 conf inactive
COC(=O)c1sc(N2C(=O)C(O)=C(C(=O)c3ccc(C)o3)C2c2ccc(F)cc2)nc1C (stereo not drawn)	PPARg SRC-2 ag 26, SRC2 TRFRET art 2303, PPARg SRC1 recr 30 (no result: SRC3 TRFRET art, SRC1 TRFRET art) | PPARg SRC2 ag 30 | PPARg SRC1 ag 23 | PPARg SRC3 conf inactive
O=C(CSc1ccc(-c2nc3ccccc3[nH]2)cn1)Nc1ccc(S(=O)(=O)N2CCCC2)cc1	none
O=C(O)c1ccc(/C=C/c2nc3sc4c(c3c(=O)[nH]2)CCC4)cc1	none
COCCNS(=O)(=O)c1ccc(C)c(C)c1C	none
COc1ccc2nc(SCC(=O)Nc3ccc(S(=O)(=O)N4CCCC4)cc3)c(C#N)cc2c1	PPARg SRC-2 ag 78, SRC2 TRFRET art 4855, PPARg SRC1 recr 86, PPARg SRC-3 ag 83 (no result: SRC3 TRFRET art, SRC1 TRFRET art) | PPARg SRC2 ag 79 | PPARg SRC1 ag 62 | PPARg SRC3 conf 48
C=CCn1c(-c2cccc(Cl)c2)n[nH]c1=S	SRC2 TRFRET art 2008, PPARg SRC1 recr 25, PPARg SRC-3 ag 28 (no result: SRC3 TRFRET art, SRC1 TRFRET art) | PPARg SRC2 ag inactive | PPARg SRC1 ag inactive | PPARg SRC3 conf inactive
COc1ccc(/C(C)=N/N=C2/NC(=O)CC(C(=O)O)S2)cc1 (stereo not drawn)	none
O=c1c2cc(N3CCOCC3)ccc2[nH]c(=S)n1Cc1ccc(Cl)cc1	none (no result: SRC3 TRFRET art, SRC1 TRFRET art)
Cc1ccc(S(=O)(=O)Nc2ccc(Cl)cc2)cc1NC(=O)c1cc2c(s1)CCCC2	none
O=c1c2ccccc2c(-c2n[nH]c(=S)o2)nn1Cc1ccccc1	SRC3 TRFRET art 2375, PPARg SRC-2 ag 28, SRC2 TRFRET art 2234, PPARg SRC1 recr 23, SRC1 TRFRET art 2576 | PPARg SRC2 ag 49 | PPARg SRC1 ag 42 | PPARg SRC3 conf 31
COc1ccccc1-c1cc(N)n[nH]1	none (no result: SRC3 TRFRET art, SRC1 TRFRET art)
Nc1ccc(-c2nc3ccc(N)cc3[nH]2)cc1	PPARg SRC1 recr 31 | PPARg SRC2 ag inactive | PPARg SRC1 ag inactive | PPARg SRC3 conf inactive
N#Cc1c(-c2cccnc2)c2c([nH]c1=S)CCCC2	none (no result: SRC3 TRFRET art, SRC1 TRFRET art)
O=C(Nc1nc(-c2ccc(S(=O)(=O)N3CCCC3)cc2)cs1)c1cccs1	none (no result: SRC3 TRFRET art, SRC1 TRFRET art)
COc1ccccc1/C=C(/C(=O)OCC(=O)Nc1cc(C)ccc1C)c1ccccc1	none
CCOC(=O)c1c(OCC)[nH]c2c1cc(O)c1ccccc12	PPARg SRC1 recr 19 (no result: SRC3 TRFRET art, SRC1 TRFRET art) | PPARg SRC2 ag inactive | PPARg SRC1 ag inactive | PPARg SRC3 conf inactive
Cc1nc(SCC(=O)Nc2ccc3c(c2)OCCO3)c2oc3ccccc3c2n1	none (no result: SRC3 TRFRET art, SRC1 TRFRET art)
COc1ccc2[nH]c(=O)c(CN(Cc3cccnc3)C(=S)NCC3CCCO3)cc2c1 (stereo not drawn)	none
Cc1ccccc1-c1n[nH]c(=S)o1	PPARg SRC-2 ag 67, SRC2 TRFRET art 3075, PPARg SRC1 recr 46, PPARg SRC-3 ag 79 (no result: SRC3 TRFRET art, SRC1 TRFRET art) | PPARg SRC2 ag 50 | PPARg SRC1 ag 34 | PPARg SRC3 conf 36
C=CCOc1ccc(C2C(C(=O)c3cccs3)=C(O)C(=O)N2c2nnc(C)s2)cc1 (stereo not drawn)	none (no result: SRC3 TRFRET art, SRC1 TRFRET art)
